Measured values reported in PubChem BioAssay (Tox21).
The source made the active and inactive calls. Calls follow the shape of the dose curve; as a rule, active = well fitted curve in the direction sought with a large enough effect in the repeat runs; inconclusive = weak or mixed curves; inactive = flat fitted curve, though single readings scatter.

Experiment: qHTS assay to test for compound auto fluorescence at 535 nm (green) in HEK293 cell free culture (AID 720682)
Conditions: cell-free medium, green autofluorescence 485/535 nm; series mostly up to 91.3 µM
From the text: U.S. Tox21 Program National Center for Advancing Translational Sciences [NCATS] NIH Chemical Genomics Center [NCGC] U.S. Environmental Protection Agency [EPA] National Institutes of Environmental Health Sciences [NIEHS] National Toxicology Program [NTP] U.S. Food and Drug Administration [FDA] Tox21 Assay Overview: Compound auto fluorescence often interferes with screening of the compound library against various biological targets and signaling pathways. Some of these compounds may have fluorophoric properties. Such properties may interfere with the assay outputs resulting in false positives and/or negatives. To decrease such complications and ensure the compound activities are relevant in terms of biological response, the Tox21 10K compound library was screened for auto fluorescence. From the fluorophores used as reporter signals in our screening assays, the auto fluorescence equivalencies of compounds against three fluorophores have been evaluated: Triamterene, Fluorescein and Rose Bengal sodium for blue, green and red fluorescence, respectively. The fluorescence intensities were measured using Excitation/Emission wavelengths at 405/460nm, 485/535nm and 540/590nm for blue, green and red labels, respectively. This assay includes the green fluorescence data.
Tox21 Assay Protocol Summary: 5 uL of culture medium (DMEM containing 10% FBS) per well was dispensed into black wall/clear bottom 1536-well plates using a Multidrop Combi Dispenser (ThermoFisher Scientific, Waltham, MA). After 23 nL compound or DMSO vehicle was transferred into assay plate by a pintool work station (Kalypsys, San Diego, CA), fluorescence intensities in the assay plates were measured by an Envision (PerkinElmer, Shelton, CT) plate reader using three labels for measuring blue, green and red fluorescence at […] 460, 535 and 590nm respectively.

| SMILES | outcome |
| --- | --- |
| CC(CO)(CO)CO | inactive |
| CC1=C(C(=O)O)N2C(=O)[C@@H](NC(=O)[C@H](N)c3ccccc3)[C@H]2SC1 | inactive |
| CC(C)OC(=O)CCC(=O)OC(C)C | inactive |
| C=CCOC(=O)CCCCCC | inactive |
| NCC1(Cc2noc(=O)[nH]2)CCCCC1 | inactive |
| CC(C)CO | inactive |
| C=CCCCC | inactive |
| CC(S)C(C)S (stereo not given) | inactive |
| C/C=C(\C)C(C)=O | inactive |
| C=Cc1ccc(C(C)(C)C)cc1 | inactive |
| CCO[Si](CC)(OCC)OCC | inactive |
| CC(C)[C@H]1CC[C@H](C)C[C@@H]1O | inactive |
| N#Cc1cscn1 | inactive |
| Cc1cc(-c2ccccc2)nnc1NCCN1CCOCC1 | inactive |
| CC(C)Nc1ccccc1 | inactive |
| COC(=O)c1cc(Cl)cc(Cl)c1 | inactive |
| CC(C)=CCC/C(C)=C/COC=O | inactive |
| CCCSSCCC | inactive |
| Nc1nnnn1-c1ccccc1 | inactive |
| C=CCSSCCC | inactive |

| SMILES | outcome |
| --- | --- |
| CC(=O)OC(C)=O | inactive |
| Cc1cc(C)c(C(=O)O)c(C)c1 | inactive |
| CCCCCCCCCCCCCCC(=O)NC(CO)CCCCCCCCCCCCCC (stereo not given) | inactive |
| Cn1nnc2c(C(N)=O)ncn2c1=O | inactive |
| O=C=NCC1CCCC(CN=C=O)C1 (stereo not given) | inactive |
| CC(O)CC(C)O (stereo not given) | inactive |
| CCOC(=O)CC1(C)OCC(C)O1 (stereo not given) | inactive |
| CCC(C)C(C)=O (stereo not given) | inactive |
| CC(=O)CC(=O)Nc1ccc(C)cc1C | inactive |
| CC(C)=CCC[C@@](C)(O)[C@H]1CC=C(C)CC1 | inactive |
| CCOc1cccc(N)c1 | inactive |
| Cc1cccc(Cl)c1 | inactive |
| CN(C)C(C)(C)CO | inactive |
| C/C(CC(C)C)=N\O | inactive |
| CN(C)CCCO[C@@H]1[C@H]2OC(C)(C)O[C@H]2O[C@@H]1C(O)CO (stereo not given in full) | inactive |
| CC(C)OC(=O)OCOP(=O)(CO[C@H](C)Cn1cnc2c(N)ncnc21)OCOC(=O)OC(C)C | inactive |
| CN(C)CCN(C)CCO | inactive |
| CCCCCCCCCCOC(C)=O | inactive |
| Cc1ccccc1C(N)=O | inactive |
| COC(=O)c1ccccc1C(=O)O | inactive |
